# Compounds with a hit are over-represented: about 1.5% of the library has one in this group of screens.
# CRFBP-R2 block – blocks CRF-induced signaling of the CRF-BP/CRF-R2 complex; HEK293 CRF-R2/CRF-BP, CRF-induced calcium fluorescence; inhibition, % at 11.8 µM; 350,000 compounds, 0.59% hits;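 active = inhibition of the ligand-induced calcium signal above about 50% at the single tested concentration, limit read from the data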
# cardiac RTF act – cardiac RTF calcium sensitization; IANBD-labeled TnC RTF fluorescence at EC20 calcium; 0% EC20 calcium, 100% full calcium; 340,000 compounds, 0.24% hits; activation, % at 7.2 µM; AID 493008;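 active = activation above the mean over all tested compounds plus 3 SD, cut at about 30% in these data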;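 note: rise in fluorescence read as greater calcium sensitivity of cardiac thin filaments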
# CRFBP-R2 agonist – CRF-BP/CRF-R2 complex agonism; activation, % at 13.2 µM; HEK293 CRF-R2/CRF-BP, calcium dye fluorescence (FLIPR); percent of saturating CRF peptide response; 350,000 compounds, 0.46% hits;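 active = activation of at least 50%, plus an integration ratio under a set limit after plate pattern correction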;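 note: plate controls were neutral control wells without compound for no effect and CRF at EC100 for full effect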
# IDE cell activ – activators of human insulin-degrading enzyme in cells; AID 493087; activation, % at 5.96 µM; HEK cells, FAbeta-B cleavage, fluorescence polarization; 0% vehicle, 100% cell-free pure enzyme wells; 340,000 compounds, 0.073% hits;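 active = activation above the mean of all tested compounds plus 3 SD, set per screening campaign, cut at about 17% in these data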
# Target sequence (P14735 whole entry, looked up): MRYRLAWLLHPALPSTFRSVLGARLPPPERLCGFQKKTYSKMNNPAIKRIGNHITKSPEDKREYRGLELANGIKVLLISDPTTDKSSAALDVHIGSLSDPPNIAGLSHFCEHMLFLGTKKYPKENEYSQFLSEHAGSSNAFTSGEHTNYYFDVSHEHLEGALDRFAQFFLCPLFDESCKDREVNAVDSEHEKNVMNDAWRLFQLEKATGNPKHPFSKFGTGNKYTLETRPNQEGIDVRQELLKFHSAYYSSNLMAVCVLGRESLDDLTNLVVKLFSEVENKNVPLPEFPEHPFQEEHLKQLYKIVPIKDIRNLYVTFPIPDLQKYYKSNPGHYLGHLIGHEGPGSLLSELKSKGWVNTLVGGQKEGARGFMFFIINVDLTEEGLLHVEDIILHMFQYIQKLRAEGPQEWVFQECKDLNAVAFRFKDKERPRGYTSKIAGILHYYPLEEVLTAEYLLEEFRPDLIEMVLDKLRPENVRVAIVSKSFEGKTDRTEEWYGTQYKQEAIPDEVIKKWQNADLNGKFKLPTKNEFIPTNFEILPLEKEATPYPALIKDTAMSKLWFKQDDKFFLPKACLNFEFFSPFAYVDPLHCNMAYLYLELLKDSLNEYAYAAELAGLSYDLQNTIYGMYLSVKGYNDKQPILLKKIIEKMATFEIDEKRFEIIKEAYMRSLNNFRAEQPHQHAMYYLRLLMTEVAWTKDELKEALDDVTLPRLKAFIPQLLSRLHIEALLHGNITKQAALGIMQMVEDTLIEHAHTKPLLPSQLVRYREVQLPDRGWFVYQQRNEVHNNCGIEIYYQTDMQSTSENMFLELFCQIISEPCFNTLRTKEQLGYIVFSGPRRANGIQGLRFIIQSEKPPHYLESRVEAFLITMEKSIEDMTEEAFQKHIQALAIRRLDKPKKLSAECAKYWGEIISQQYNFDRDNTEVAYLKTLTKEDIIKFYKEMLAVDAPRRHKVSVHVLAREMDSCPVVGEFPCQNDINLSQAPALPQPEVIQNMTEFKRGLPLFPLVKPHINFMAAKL
# IDE cell inh – inhibits human insulin-degrading enzyme in HEK cells; FAbetaB cleavage, fluorescence polarization; inhibition, % at 5.59 µM; 320,000 compounds, 0.41% hits; AID 434962;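 active = percent inhibition above the average of all tested compounds plus 3 SD, set per screening campaign, cut at about 16% in these data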;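 note: IDE supplied by intact live HEK cells; FP after avidin binding of uncleaved biotin substrate so inhibition keeps polarization high; 0% = DMSO wells and 100% = 60 µM reference IDE inhibitor Ii1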
# Cardiac RTF inh – cardiac RTF calcium desensitization | IANBD-labeled cardiac RTF, Ca2+ fluorescence | inhibition, % at 7.15 µM | 340,000 compounds, 0.12% hits | AID 493244 | P19429+P45379;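 active = inhibition above the mean inhibition of all tested compounds plus 3 SD, cut at about 17% in these data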;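 note: assay run at fixed EC70 calcium of 1.6 mM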
# IDE cell inh cf – cellular human IDE inhibition, confirmation; shares compounds with IDE cell inh; HEK cells, FAbetaB cleavage, fluorescence polarization; inhibition, % at 5.59 µM; 1,200 compounds, 51% hits;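 active = mean inhibition across triplicate wells above the cutoff set by the earlier primary insulin-degrading enzyme screen, cut at about 16% in these data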;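 note: 0% = DMSO wells and 100% = 60 µM reference IDE inhibitor Ii1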
# HEK cytotox – kills HEK cells in IDE inhibitor counter-screen | shares compounds with IDE cell inh | HEK293 cytotoxicity, ATP luminescence | 1,200 compounds, 28% hits | inhibition, % at 5.59 µM | AID 449730; in the data active = inhibition above about 22%;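 note: 0% = vehicle wells and 100% = reference cytotoxic drug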
# Numbers without * were called inactive; i = inactive; nt = no result shown.
SMILES,CRFBP-R2 block,cardiac RTF act,CRFBP-R2 agonist,IDE cell activ,IDE cell inh,Cardiac RTF inh,others
N#C/C(C(=O)Nc1ccc(Cl)cc1)=C(/S)Nc1ccccc1,27,-8,-4,-24,46*,-15,IDE cell inh cf=4;HEK cytotox=24*
Cc1ccc(C(=O)NN2C(=O)/C(=C/c3cccn3C)SC2=S)cc1,11,15,0,3,12,-28,
COc1ccc(/C=C2\SC(=O)NC2=S)cc1OC,-24,20,15,-29,68*,-33,IDE cell inh cf=8;HEK cytotox=16
O=C(O)CSCC(=O)N1CCN(c2ccnc3cc(Cl)ccc23)CC1,-4,0,3,-14,30*,2,IDE cell inh cf=6;HEK cytotox=6
C[N+]1=C(/C=C/Nc2ccccc2Cl)C(C)(C)c2ccccc21,-12,5,6,0,1,-6,
C[n+]1ccccc1/C=C1\Sc2ccccc2N1CCO,9,4,7,1,6,-11,
O=C(O)c1ccccc1-c1c2cc(I)c(=O)c(I)c-2oc2c(I)c(O)c(I)cc12,-255,501*,243*,-174,147*,i,IDE cell inh cf=91*;HEK cytotox=27*
O=C(C[C@@H]1C/C=C\C[C@H](NC(=O)OCC2c3ccccc3-c3ccccc32)C(=O)O[C@H](c2ccccc2)CNC1=O)NCCO,-4,-6,0,0,-3,5,
CCC(=O)Nc1nc2ccc(NC(C)=O)cc2s1,-4,-4,1,-1,4,-2,
Cc1ccc(N(CC(=O)NCc2ccc(F)cc2)S(=O)(=O)c2c(C)n[nH]c2C)cc1,4,7,7,-3,2,-3,
COc1ccc(C2CC(c3cccs3)=NN2c2ccc(C=O)cc2)cc1 (centres undefined),-127,nt,109*,nt,30*,nt,IDE cell inh cf=19*;HEK cytotox=14
O=C(NNC(=O)C12CC3CC(CC(C3)C1)C2)c1ccncc1,8,5,2,3,0,-17,
Cc1cc(C)c2c(=O)n(CC(=O)NCCCN3CCOCC3)sc2n1,-2,6,2,-59,22*,-7,IDE cell inh cf=20*;HEK cytotox=4
CCCC(=O)NC(=S)Nc1ccc(S(=O)(=O)Nc2ccc(OCC)cc2)cc1,-109,-16,55*,3,-3,-4,
CCOc1ccccc1NC(=O)COC(=O)c1nc2nccc(C)n2n1,20,-1,0,-2,1,2,
Oc1[nH]c2ccccc2c1N=Nc1c(F)c(F)c(Cl)c(F)c1F,-5,5,-1,0,4,-6,
COc1ccc(CCN2CC(C(=O)N3CCCCCC3)CCC2=O)cc1 (centres undefined),15,-1,0,2,-1,3,
O=C(NCc1ccco1)c1cccc2c1C(=O)c1ccc(N3CCC(Cc4ccccc4)CC3)cc1S2(=O)=O,-14,117*,62*,-17,46*,-197,IDE cell inh cf=45*;HEK cytotox=43*
COc1cc(/C=N/NC(=O)c2ccc(-c3ccccc3)cc2)cc(OC)c1OC,18,14,-3,-20,21*,-8,IDE cell inh cf=10;HEK cytotox=11
CC(C)(C)C(=O)/C=c1\s/c(=C\c2ccc(-c3ccc([N+](=O)[O-])cc3)o2)c(=O)n1CC(=O)NC(N)=O,-139,54*,212*,-20,22*,-91,IDE cell inh cf=78*;HEK cytotox=26*
Cc1ccc(S(=O)(=O)NCC(=O)Nc2cccnc2)cc1C,-10,0,-1,5,-1,1,
Cc1cccc(NC(=O)c2ccccc2O)c1C,31,-5,21,1,-1,-11,
Cc1[nH]n(-c2ccccc2)c(=O)c1/C=N/NC(=O)c1cccc([N+](=O)[O-])c1,43,0,-2,8,-1,-12,
Cc1cc(C)c([N+](=O)[O-])cc1NCC(=O)N1CCN(c2ccccc2)CC1,13,2,-1,-10,22*,1,IDE cell inh cf=7;HEK cytotox=3
Cc1ccc(S(=O)(=O)/N=C2/NC(=O)/C(=C\c3ccccc3)S2)cc1,15,-2,-1,0,4,0,
SMILES,CRFBP-R2 block,cardiac RTF act,CRFBP-R2 agonist,IDE cell activ,IDE cell inh,Cardiac RTF inh,others
Cn1cccc1/C=C1\SC(=S)N(CC(=O)O)C1=O,0,28,2,-1,-5,-24,
CCOC(=O)N1CCN(C(=O)c2cccn3c(=O)c4cc(Cl)ccc4nc23)CC1,-6,-3,1,-7,16*,-1,IDE cell inh cf=8;HEK cytotox=4
Cc1ccc(S(=O)(=O)NCCNC(=O)CN2CCOCC2)cc1,-3,-4,2,4,2,1,
CN(C)c1ccc(/C=C2\C(=N)N3N=C(CC(=O)N4CCCCC4)SC3=NC2=O)cc1,-65,29,55*,-58,21*,-20,IDE cell inh cf=49*;HEK cytotox=9
CCNC(=S)N1CCN(c2nc(-c3ccc(F)cc3)cs2)CC1,5,-5,-4,-16,19*,6,IDE cell inh cf=6;HEK cytotox=15
O=C(NCc1ccc2c(c1)OCO2)c1ccc2c(c1)S(=O)(=O)c1ccccc1C2=O,9,-1,-3,-5,-6,-3,
Cc1cc(C(=O)CN2C(=O)NC(C)(c3ccc(F)c(F)c3)C2=O)c(C)n1C1CC1 (centres undefined),-25,nt,17,nt,nt,nt,
COc1c(/C=N/Nc2ccc([N+](=O)[O-])cc2[N+](=O)[O-])c(C)nn1-c1ccccc1,2,-2,-1,6,-2,-8,
Oc1c(C=NCc2ccccc2)sc2ccccc12,-5,-3,-1,-3,9,0,
CCn1nc(C)c(NC(=O)Nc2cccc(Cl)c2Cl)c1C,53*,12,-4,3,-8,-2,
Oc1ccc(Cl)cc1C=Nc1ccc2c3c(cccc13)CC2,-22,-4,12,-3,42*,-35,IDE cell inh cf=0;HEK cytotox=11
O=C(CSc1ccsc1[N+](=O)[O-])N1CCN(c2ccc(Cl)cc2)CC1,32,-11,0,-12,25*,-14,IDE cell inh cf=5;HEK cytotox=16
CC(=O)N1CCc2c(sc(NC(=O)C3CC3)c2-c2nc3ccccc3s2)C1,-4,0,17,3,6,-6,
CCOC(=O)c1c(-c2ccccc2)csc1NC(=O)/C(C#N)=C/c1ccc(O)c(OC)c1,-216,47*,198*,-135,0,-56,
CCN1C(=O)/C(=C2/Sc3ccccc3N2CC)SC1=S,-4,10,5,8,0,-11,
COc1c(/C=N/NC(N)=S)c(C)nn1-c1ccccc1,33,-2,1,-10,22*,-8,IDE cell inh cf=3;HEK cytotox=11
COCn1c(-c2cccc(Br)c2)nc2ccccc21,-17,-4,-1,-14,17*,-4,IDE cell inh cf=0;HEK cytotox=19

# Screens from PubChem BioAssay.
